Results filed as inconclusive are left out. Where a call stands in place of a potency, no number is given. Active and inactive are the calls of the source. The call rests on the fitted dose curve; in most records, active means well fitted inhibition curve with a large enough effect; inconclusive means small, poorly fitted or top-dose-only effect; inactive means flat fitted curve, though single readings scatter.
Potency means the concentration at half of the fitted maximal effect.

A short description of the assay: Primary qHTS for inhibitors of nuclear receptor binding SET domain protein 2 (NSD2) in an isogenic RCH-ACV NSD2 p.E1099K mutant (9B) (AID 1645876). Further: nearly all actives have a fitted effect of over 70% in size. Conditions: RCH-ACV (leukaemia line) NSD2 E1099K (9B) viability, CellTiter-Glo, 72 h; series mostly up to 44.9 µM.
With `C=C1C[C@]23C[C@H]1CC[C@H]2[C@@]12C=C[C@H](O)[C@@](C)(C(=O)O1)[C@H]2[C@@H]3C(=O)O`, the Potency result is “inactive”.
The same measure, in the same setting: as for `COc1ccc2c(c1)OC[C@]1(O)c3cc4c(cc3O[C@H]21)OCO4`, the entry is “inactive”.
For `C/C=C1\[C@H](O[C@@H]2O[C@H](CO)[C@@H](O)[C@H](O)[C@H]2O)OC=C(C(=O)OC)[C@H]1CC(=O)OC`, the Potency entry is “inactive”.
`CO[C@H]1C=C2C(CC[C@H](O[C@@H]3O[C@H](CO)[C@@H](O)[C@@H](O)[C@H]3O)C2(C)C)[C@]2(C)CC[C@]3(C)C([C@H](C)C(O)C(C=C(C)C)O[C@@H]4O[C@H](CO)[C@@H](O)[C@@H](O)[C@H]4O)CC[C@@]3(C)C12` (stereo not given in full): the outcome is “inactive [at 9.23 µM]”.
Consider `COc1ccc([C@H]2Cc3cccc(O)c3C(=O)O2)cc1`, for which the Potency entry was “inactive”.
On to `COC(=O)C1=COC(O[C@@H]2O[C@H](CO)[C@@H](O)[C@H](O)[C@H]2O)/C(=C\COC(=O)c2ccc(OC3OC(CO)C(O)C(O)C3O)c(OC)c2)C1CC(=O)OCCc1ccc(O)cc1` (stereo not given in full), for which the outcome was “inactive [at 9.23 µM]”.
For `CC1(C)CCCC2(C)C(CO)C3CCC2C31` (stereo not given), the Potency result is “inactive”.
On to `CC1=C2CC3OC3(C)CCC3OC3(C)CC2OC1=O` (stereo not given), for which the Potency result was “inactive”.
On the same count and under the same terms, as for `CC(=O)[C@@H]1CC[C@]2(C(=O)O)CC[C@]3(C)C(CCC4[C@@]5(C)CC[C@H](O)C(C)(C)C5CC[C@]43C)C12` (stereo not given in full), the figure is 7.96 µM (active).
On to `CN[C@@H]1[C@@H](O)[C@@H](O[C@@H]2[C@@H](O)[C@H](O[C@H]3O[C@H](CN)[C@@H](O)[C@H](O)[C@H]3O)[C@@H](N)C[C@H]2NC(=O)[C@@H](O)CN)OC[C@]1(C)O`, for which the Potency entry was “inactive”.

Source of the values: PubChem BioAssay (NCATS).
